For five molecules, composite z-score and z-score results are on record in PubChem BioAssay.

The subject of assay [1] is PRMT1 (protein arginine N-methyltransferase 1). As to the kind of experiment: small molecules binding arginine methyltransferase PRMT1 – biochemical, small-molecule microarray, 635 nm fluorescence, primary screen (AID 1088).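 Note: binding of Prmt1 protein to compounds spotted on small-molecule microarray slides.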 The settings on record: higher = more signal.
Assay [2] can be described thus: growth effects on S. cerevisiae YJM789 – YJM789 clinical isolate, OD600, 24 h, basal, primary screen (AID 1089).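 Note: growth of clinical yeast isolate S. cerevisiae YJM 789 seeded 1000 cells per well; test concentration not given here.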 The settings on record: higher = more signal, called active from +8 up or from −8 down.
Assay [3] in a line: S. pombe growth modifiers, basal conditions – strain 972, OD600, 24 h, no modulator, primary screen (AID 1090).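 Note: basal condition with compound alone and no growth modifier present; test concentration not given here.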 The following applies: S. pombe 972 growth, higher = more signal, called active from +8 up or from −8 down.
Assay [4] in a line: budding yeast growth modifiers under rapamycin – strain BY4716, OD600, 96 h, primary screen (AID 1091). Note: test concentration not given here. The following applies: S. cerevisiae BY4716 + rapamycin, higher = more signal, called active from +8 up or from −8 down.
The target in assay [5] is Torsin-1A-interacting protein 2 (Homo sapiens) (UniProt Q8NFQ8). As to the kind of experiment: small molecules binding lysate-expressed LULL1 – cell lysate, human LULL1 lysate, 635/667 nm fluorescence, primary screen (AID 1092).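 Note: probe is lysate of COS7 cells overexpressing human LULL1; score merges per-feature 667 nm fluorescence with signal-to-noise.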 The following applies: small-molecule microarray, hLULL1 lysate binding, 635 nm fluorescence; higher = more signal.
Sequence of Torsin-1A-interacting protein 2 (Homo sapiens) (Q8NFQ8 whole entry, looked up): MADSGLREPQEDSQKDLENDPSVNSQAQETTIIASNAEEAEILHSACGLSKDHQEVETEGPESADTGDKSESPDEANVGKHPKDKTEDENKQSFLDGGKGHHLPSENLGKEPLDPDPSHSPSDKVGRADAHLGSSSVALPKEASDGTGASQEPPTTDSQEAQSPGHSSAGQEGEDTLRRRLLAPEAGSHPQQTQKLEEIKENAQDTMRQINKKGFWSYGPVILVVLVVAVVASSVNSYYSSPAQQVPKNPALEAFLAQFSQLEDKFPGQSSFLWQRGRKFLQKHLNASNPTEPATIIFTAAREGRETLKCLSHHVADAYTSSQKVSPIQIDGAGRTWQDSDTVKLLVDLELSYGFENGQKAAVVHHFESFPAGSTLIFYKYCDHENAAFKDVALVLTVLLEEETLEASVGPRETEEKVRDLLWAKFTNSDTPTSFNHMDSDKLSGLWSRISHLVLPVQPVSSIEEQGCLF
Assay [6] is described as follows: optical density change of DRC41 E. coli – strain DRC41, OD650, 24 h, E. coli filamentation project, primary screen (AID 1093).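 Note: MC1000 strain lacking acrAB efflux and sulA so SOS filamentation is blocked; test concentration not given here.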 The following applies: E. coli DRC41 growth, higher = more signal, called active from +8 up or from −8 down.
Assay [7] can be described thus: probe aLefty2 binding to arrayed compounds – biochemical, biotinylated probe, 635/667 nm fluorescence, primary screen (AID 1094).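 Note: score merges spot fluorescence near 667 nm with spot signal-to-noise ratio.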 The following applies: small-molecule microarray, higher = more signal.
Assay [8] deals with Noggin (protein binding on small-molecule microarray). As to the kind of experiment: small molecules binding Noggin protein – biochemical, 635/667 nm fluorescence, primary screen (AID 1095).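 Note: score merges 667 nm feature fluorescence with signal to noise over triplicate slides.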 The settings on record: 635 nm fluorescence, higher = more signal.
The target in assay [9] is Neurogenic locus notch homolog protein 3 (Homo sapiens) (UniProt Q9UM47). As to the kind of experiment: small molecules binding NOTCH3 protein – biochemical, 635/667 nm fluorescence, primary screen (AID 1096). The following applies: small-molecule microarray, 635 nm fluorescence, higher = more signal.
Sequence of Neurogenic locus notch homolog protein 3 (Homo sapiens) (Q9UM47 whole entry, looked up): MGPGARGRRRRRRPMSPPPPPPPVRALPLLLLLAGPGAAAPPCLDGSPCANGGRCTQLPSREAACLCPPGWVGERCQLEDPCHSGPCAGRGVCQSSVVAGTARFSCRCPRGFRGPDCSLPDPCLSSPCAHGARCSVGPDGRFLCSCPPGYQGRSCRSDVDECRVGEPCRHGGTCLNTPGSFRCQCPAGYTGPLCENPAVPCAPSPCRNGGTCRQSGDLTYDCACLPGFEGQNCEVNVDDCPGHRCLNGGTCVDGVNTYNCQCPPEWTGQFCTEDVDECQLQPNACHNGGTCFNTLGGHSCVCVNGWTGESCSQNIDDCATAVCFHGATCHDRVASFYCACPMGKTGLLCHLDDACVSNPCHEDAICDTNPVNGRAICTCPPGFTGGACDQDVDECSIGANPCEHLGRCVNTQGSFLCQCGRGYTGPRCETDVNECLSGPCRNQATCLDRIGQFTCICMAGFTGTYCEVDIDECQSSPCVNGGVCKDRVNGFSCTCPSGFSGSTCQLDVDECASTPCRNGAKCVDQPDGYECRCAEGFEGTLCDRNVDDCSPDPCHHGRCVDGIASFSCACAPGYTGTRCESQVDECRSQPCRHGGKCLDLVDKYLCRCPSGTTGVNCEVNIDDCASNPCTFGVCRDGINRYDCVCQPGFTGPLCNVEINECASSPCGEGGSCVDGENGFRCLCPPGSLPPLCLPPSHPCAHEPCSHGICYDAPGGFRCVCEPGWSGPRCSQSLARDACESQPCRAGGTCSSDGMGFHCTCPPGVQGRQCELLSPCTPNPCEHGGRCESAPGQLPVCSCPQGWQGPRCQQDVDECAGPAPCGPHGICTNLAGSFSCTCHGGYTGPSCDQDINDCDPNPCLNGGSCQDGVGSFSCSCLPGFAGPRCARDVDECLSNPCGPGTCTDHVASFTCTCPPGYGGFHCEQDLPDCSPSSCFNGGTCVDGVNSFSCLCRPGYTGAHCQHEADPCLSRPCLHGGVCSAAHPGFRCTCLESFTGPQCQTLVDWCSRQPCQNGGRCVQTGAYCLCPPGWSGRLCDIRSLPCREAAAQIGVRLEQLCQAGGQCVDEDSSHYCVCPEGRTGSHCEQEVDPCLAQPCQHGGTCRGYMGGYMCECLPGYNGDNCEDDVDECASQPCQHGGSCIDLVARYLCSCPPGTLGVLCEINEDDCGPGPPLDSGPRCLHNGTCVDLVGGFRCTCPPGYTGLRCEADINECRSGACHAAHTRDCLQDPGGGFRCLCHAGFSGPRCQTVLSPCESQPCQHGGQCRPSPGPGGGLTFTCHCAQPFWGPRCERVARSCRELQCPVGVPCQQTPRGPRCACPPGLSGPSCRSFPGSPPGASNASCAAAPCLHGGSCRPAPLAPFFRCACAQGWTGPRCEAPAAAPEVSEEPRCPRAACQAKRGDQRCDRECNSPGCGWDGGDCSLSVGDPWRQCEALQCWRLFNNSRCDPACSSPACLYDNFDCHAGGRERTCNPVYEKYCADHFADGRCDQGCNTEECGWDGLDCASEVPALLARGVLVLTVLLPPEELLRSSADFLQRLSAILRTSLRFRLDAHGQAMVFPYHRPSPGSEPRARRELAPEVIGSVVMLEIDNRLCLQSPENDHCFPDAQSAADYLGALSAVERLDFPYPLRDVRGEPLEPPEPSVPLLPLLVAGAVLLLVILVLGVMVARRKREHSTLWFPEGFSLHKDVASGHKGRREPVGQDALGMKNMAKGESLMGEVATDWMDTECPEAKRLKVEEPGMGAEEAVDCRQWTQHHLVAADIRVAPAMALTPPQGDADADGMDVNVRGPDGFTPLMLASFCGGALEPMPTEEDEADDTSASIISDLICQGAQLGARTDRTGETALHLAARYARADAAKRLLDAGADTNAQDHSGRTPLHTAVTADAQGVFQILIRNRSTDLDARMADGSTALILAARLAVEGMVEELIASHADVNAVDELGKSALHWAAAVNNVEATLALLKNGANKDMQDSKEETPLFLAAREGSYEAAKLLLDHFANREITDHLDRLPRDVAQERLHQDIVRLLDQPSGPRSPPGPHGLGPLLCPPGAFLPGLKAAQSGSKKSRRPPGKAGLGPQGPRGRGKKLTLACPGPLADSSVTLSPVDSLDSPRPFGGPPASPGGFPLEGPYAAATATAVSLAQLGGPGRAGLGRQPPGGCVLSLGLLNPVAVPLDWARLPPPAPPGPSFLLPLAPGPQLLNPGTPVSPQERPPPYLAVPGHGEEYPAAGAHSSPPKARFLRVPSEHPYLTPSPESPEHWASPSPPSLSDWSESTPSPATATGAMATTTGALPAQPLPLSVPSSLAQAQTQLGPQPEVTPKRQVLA
A short description of assay [10]: probe aEGFR binding to arrayed compounds – biochemical, biotinylated probe, 635/667 nm fluorescence, primary screen (AID 1097).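 Note: probe is a biotinylated anti-EGFR antibody binding compounds printed on slides; score combines fluorescence near 667 nm and signal to noise of each spot.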 The settings on record: small-molecule microarray, higher = more signal.
For assay [11], the system named is Plasmodium falciparum Sir2 (PF13_0152, Sir2A). Description: Plasmodium falciparum Sir2A binding compounds – biochemical, small-molecule microarray, 635 nm fluorescence, primary screen (AID 1098).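 Note: score merges spot fluorescence intensity with its signal-to-noise ratio.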 The following applies: fluorescence 635 nm, higher = more signal.
Assay [12] can be described thus: probe aDKK1 binding to arrayed compounds – biochemical, biotinylated probe, 635/667 nm fluorescence, primary screen (AID 1099).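 Note: score merges 667nm spot fluorescence with signal to noise across triplicate slides; reference of the scale not given here.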 The following applies: small-molecule microarray, higher = more signal.
Assay [13] in a line: probe aCHRDL2 binding to arrayed compounds – biochemical, biotinylated probe, 635/667 nm fluorescence, primary screen (AID 1100). The following applies: small-molecule microarray, higher = more signal.
Assay [14] can be described thus: change in splice reporter luminescence, either direction, cell-based, HEK293, spliceosome inhibition project, primary screen (AID 1101).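 Note: HEK293 cells carrying a splicing-competent luciferase reporter gene; test concentration not given here.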 The settings on record: HEK293 splicing luciferase reporter, 24 h, higher = more signal, called active from +8 up or from −8 down.
Assay [15] has as its target Fibroblast growth factor 10 (Homo sapiens) (UniProt O15520). As to the kind of experiment: compounds binding fibroblast growth factor 10 – biochemical, small-molecule microarray, 635 nm fluorescence, primary screen (AID 1102). The following applies: FGF10 binding, fluorescence 635 nm, higher = more signal.
In assay [16] the test system is glycogen synthase kinase-3 (GSK3A per assay name; protocol says GSK3B). As to the kind of experiment: compounds binding glycogen synthase kinase-3 – biochemical, small-molecule microarray, 635 nm fluorescence, GSK3A, primary screen (AID 1103). Note: the record names both GSK3A and GSK3B. The following applies: fluorescence 635 nm, higher = more signal.
In assay [17] the target is Epidermal growth factor receptor (Homo sapiens) (UniProt P00533). As to the kind of experiment: compounds binding epidermal growth factor receptor – biochemical, small-molecule microarray, 635 nm fluorescence, primary screen (AID 1104).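 Note: score merges 667 nm emission intensity with spot signal to noise over triplicate slides.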 The settings on record: EGFR binding, higher = more signal.
Sequence of Epidermal growth factor receptor (Homo sapiens) (P00533 whole entry, looked up): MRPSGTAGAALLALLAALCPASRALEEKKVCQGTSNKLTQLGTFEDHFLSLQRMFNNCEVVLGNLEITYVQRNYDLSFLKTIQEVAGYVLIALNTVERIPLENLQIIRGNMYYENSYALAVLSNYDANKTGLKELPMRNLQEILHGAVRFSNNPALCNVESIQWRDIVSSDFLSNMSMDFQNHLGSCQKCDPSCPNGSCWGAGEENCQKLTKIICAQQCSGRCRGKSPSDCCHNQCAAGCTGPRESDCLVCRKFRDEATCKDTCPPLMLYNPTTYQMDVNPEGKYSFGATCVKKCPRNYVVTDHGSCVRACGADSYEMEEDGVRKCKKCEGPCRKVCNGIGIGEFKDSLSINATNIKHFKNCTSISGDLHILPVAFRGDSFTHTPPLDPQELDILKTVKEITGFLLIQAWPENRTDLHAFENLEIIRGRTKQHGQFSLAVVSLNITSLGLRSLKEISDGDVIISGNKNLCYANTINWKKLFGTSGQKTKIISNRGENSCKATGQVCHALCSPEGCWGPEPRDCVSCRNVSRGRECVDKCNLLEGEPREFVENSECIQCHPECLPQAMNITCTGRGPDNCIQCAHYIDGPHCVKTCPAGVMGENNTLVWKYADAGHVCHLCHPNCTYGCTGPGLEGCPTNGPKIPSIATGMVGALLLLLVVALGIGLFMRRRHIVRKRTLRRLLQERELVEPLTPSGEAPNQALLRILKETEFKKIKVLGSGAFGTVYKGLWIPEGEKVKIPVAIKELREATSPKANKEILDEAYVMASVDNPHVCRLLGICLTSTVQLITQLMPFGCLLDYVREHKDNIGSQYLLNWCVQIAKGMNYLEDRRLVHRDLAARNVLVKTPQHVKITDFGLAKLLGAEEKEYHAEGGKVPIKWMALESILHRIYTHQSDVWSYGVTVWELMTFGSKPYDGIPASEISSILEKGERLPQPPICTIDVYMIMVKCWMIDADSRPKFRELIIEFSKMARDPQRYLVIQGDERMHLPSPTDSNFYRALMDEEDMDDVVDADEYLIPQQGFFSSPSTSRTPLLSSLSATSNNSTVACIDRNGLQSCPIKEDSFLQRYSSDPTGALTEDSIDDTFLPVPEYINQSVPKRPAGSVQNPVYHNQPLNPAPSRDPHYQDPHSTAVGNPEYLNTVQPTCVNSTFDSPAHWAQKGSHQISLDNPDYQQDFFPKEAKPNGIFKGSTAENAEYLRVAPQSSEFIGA
In assay [18] the target is Follistatin-related protein 3 (Homo sapiens) (UniProt O95633). Description: compounds binding follistatin-related protein 3 – biochemical, small-molecule microarray, 635 nm fluorescence, primary screen (AID 1105).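 Note: score merges emission near 667 nm and signal to noise per printed spot across three slides.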 The settings on record: FSTL3 binding, higher = more signal.
Sequence of Follistatin-related protein 3 (Homo sapiens) (O95633 whole entry, looked up): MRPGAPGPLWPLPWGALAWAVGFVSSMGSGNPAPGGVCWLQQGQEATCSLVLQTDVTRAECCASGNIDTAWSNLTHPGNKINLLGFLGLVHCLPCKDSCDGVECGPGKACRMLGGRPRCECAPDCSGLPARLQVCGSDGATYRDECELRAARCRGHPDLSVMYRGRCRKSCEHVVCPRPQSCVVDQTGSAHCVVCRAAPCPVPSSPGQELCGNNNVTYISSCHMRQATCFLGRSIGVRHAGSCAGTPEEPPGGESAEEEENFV
For assay [19], the target named is Dickkopf-related protein 1 (Homo sapiens) (UniProt O94907). Description: small molecules binding DKK1 protein – biochemical, small-molecule microarray, 635 nm fluorescence scan, primary screen (AID 1106).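 Note: score merges emission near 667 nm with signal to noise over three replicate slides.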 The following applies: higher = more signal.
Sequence of Dickkopf-related protein 1 (Homo sapiens) (O94907 whole entry, looked up): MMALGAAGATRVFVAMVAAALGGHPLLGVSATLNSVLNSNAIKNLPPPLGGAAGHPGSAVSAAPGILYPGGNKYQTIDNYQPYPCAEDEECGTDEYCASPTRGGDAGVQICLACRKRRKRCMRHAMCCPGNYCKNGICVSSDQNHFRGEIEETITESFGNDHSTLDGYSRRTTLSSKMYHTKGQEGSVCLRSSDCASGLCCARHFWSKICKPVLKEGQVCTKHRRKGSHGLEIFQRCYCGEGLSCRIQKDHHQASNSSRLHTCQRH
For assay [20], the system named is Inhibin beta A chain (activin A). Description: small molecules binding activin A – biochemical, small-molecule microarray, 635 nm fluorescence scan, primary screen (AID 1107).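 Note: mouse activin A protein probed at 4.33 µg/mL on printed slides; score merges bound-protein fluorescence near 667 nm with spot signal-to-noise.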 The settings on record: INHBA, higher = more signal.

Activity calls are given as the source filed them.

Sequence of Fibroblast growth factor 10 (Homo sapiens) (O15520 whole entry, looked up): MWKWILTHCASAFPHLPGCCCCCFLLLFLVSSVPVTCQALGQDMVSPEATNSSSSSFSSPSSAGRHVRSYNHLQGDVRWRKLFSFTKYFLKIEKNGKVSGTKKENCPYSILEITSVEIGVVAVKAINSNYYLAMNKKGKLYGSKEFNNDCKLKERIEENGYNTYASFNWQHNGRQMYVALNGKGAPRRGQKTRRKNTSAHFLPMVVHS

On to `CC(CCN1CCc2nc(-c3ccccc3)c(-c3ccccc3)cc2C1)=NOC[C@@H](O)COCc1ccco1`, for which the composite z-score in assay [1] was 0.651; in assay [5] it was 0.0955; in assay [7], -0.176; in [8], 0.806; in assay [9] it was 0.481; in assay [10], -0.083. Also, the composite z-score is 0.752 in assay [11]; -0.131 in assay [12]; -0.614 in assay [13]; 0.52 in [15]; 0.814 in assay [16]; 0.377 in [17]. In addition, the composite z-score was found to be 0.776 in assay [18], 1.08 in [19] and 1.48 in assay [20]. Further, the z-score in assay [2] is -0.544 (inactive); in [3], -1.45 (inactive); in [4], -3.75 (inactive); in assay [6] it was 0.845 (inactive); in assay [14], 0.0302 (inactive).
On to `CCCNC(=O)OC[C@H]1O[C@H](CCON=Cc2ccc(C(=O)N3[C@H](c4ccc(C)cc4)[C@@H](C)CC[C@H]3C(=O)OC)cc2)C=C[C@@H]1Oc1ccc(OC)cc1`, for which the composite z-score in assay [1] was 1.15; in assay [5], 1.02; in assay [7], -0.263; in assay [8] it was 1.03; in assay [9], 0.607; in [10], -0.307. For the same molecule, the composite z-score in assay [11] is 0.463; in assay [12] it was -0.186; in assay [13], -0.0627; in [15] it was 0.523; in assay [16], 0.581; in assay [17], 0.417. Also, the composite z-score came out at 0.355 in assay [18], 0.0399 in assay [19] and 0.446 in [20]. The z-score in assay [2] is 0.0299 (inactive); in assay [3] it was 1.68 (inactive); in assay [4], 1.25 (inactive); in assay [6], 0.215 (inactive); in [14], -0.357 (inactive).
On to `CCOC(=O)CCN1C(=O)[C@H]2[C@H]3[C@H](O)[C@H](O)CC(=NNC(=O)OCc4ccccc4)[C@@H]3CC[C@H]2C1=O`, for which the composite z-score was 1.05 in assay [1]; 0.967 in assay [5]; -0.23 in assay [7]; 0.713 in assay [8]; 1.01 in [9]; -0.0688 in assay [10]. Further, the composite z-score is 0.205 in assay [11]; -0.111 in assay [12]; -0.201 in assay [13]; 0.709 in assay [15]; 0.323 in assay [16]; 0.188 in assay [17]. In addition, the composite z-score in assay [18] was 0.993; in [19] it was 0.516; in assay [20], -0.196. Besides, the z-score in assay [2] is -0.662 (inactive); in [3], 0.279 (inactive); in assay [4], -0.598 (inactive); in assay [6], 0.826 (inactive); in [14], 0.265 (inactive).
For the molecule `O=C1[C@H]2[C@H]3[C@H](O)[C@H](O)CC(=NOCc4ccccc4)[C@@H]3CC[C@H]2C(=O)N1Cc1ccc2c(c1)OCO2`, the composite z-score in assay [1] is 0.231; in assay [5] it was 0.664; in assay [7] it was -0.17; in [8], 0.297; in assay [9] it was 0.428; in [10], 0.0761. The composite z-score in [11] was 0.0183; in [12], -0.225; in assay [13] it was -0.453; in assay [15], 0.32; in assay [16], -0.0163; in assay [17] it was 0.317. Also, the composite z-score in [18] was 0.517; in [19] it was 0.472; in assay [20] it was 0.45. Besides, the z-score in [2] is -0.559 (inactive); in [3], 0.437 (inactive); in assay [4], -0.789 (inactive); in assay [6], 1.1 (inactive); in [14] it was 0.631 (inactive).
With `CC(CCN1CCCCc2nc(C)c(C)cc21)=NOC[C@@H](O)COCc1ccco1`, the composite z-score in assay [1] is 1.3; in assay [5] it was -0.58; in assay [7], -0.0042; in [8] it was 1.21; in assay [9], 0.876; in assay [10] it was 0.592. Further, the composite z-score in [11] was 1.19; in assay [12], -0.286; in assay [13], -1.58; in assay [15], 1.26; in [16] it was 1.34; in assay [17] it was 1.74. Moreover, the figures for the composite z-score in assay [18], in assay [19] and in assay [20] were 1.52, 2 and 1.79, respectively. Moreover, the z-score is -1.35 (inactive) in assay [2]; 0.527 (inactive) in [3]; -0.119 (inactive) in assay [4]; 0.742 (inactive) in assay [6]; 0.44 (inactive) in [14].
